# A selection: hits, their analogues and other compounds. The true share with any hit is near 8%.
# HT1080-NT tox – kills 2HG-producing HT-1080-NT fibrosarcoma cells; HT-1080-NT fibrosarcoma viability, CellTiter-Glo ATP luminescence, 48 h; Potency, µM (titrated, usually from 46.1 µM), without a hit: at the highest dose activity, negative = less viability, actives largely listed as cytotoxic; actives 1.6% (n = 360,000); AID 686970;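 also: NT is the 2HG producing partner of a matched IDH1 knockdown line; 0% = DMSO-treated cells and -100% = media-only wells without cells; nearly all actives have a fitted effect of over 55% in size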
#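 Viability by CellTiter-Glo luminescence after 48 h compound exposure at 37C of HT-1080-NT cells (750/well, RPMI, 5% FBS). % activity scaled between DMSO wells and medium-only wells, then curve-fitted and categorized by curve class.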
# MCF10A rereplic – induces DNA re-replication in MCF 10a normal breast cells. MCF 10A DNA re-replication, Hoechst nuclear intensity, 48 h. Potency, µM (series often up to 46.1 µM), inactives show at the highest dose activity, positive = re-replication, hits mostly activators. actives 2.9% (n = 350,000). AID 624296; also: % of control where 0% means no effect; nearly all actives have a fitted effect of over 50% in size
# KB-3-1 tox – kills parental KB-3-1 adenocarcinoma cells | KB-3-1 viability, CellTiter-Glo ATP luminescence, 72 h | Potency, µM (top dose mostly 46.1 µM), usual class: cytotoxic | AID 1347075 | actives 1.4% (n = 400,000); also: % is scaled to controls: 0 for no effect and ±100 for the full control effect; nearly all actives have a fitted effect of over 60% in size
#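 Using CellTiter-Glo luminescence, growth of non-resistant KB-3-1 adenocarcinoma cells is assessed 72 h after pin-tool compound addition at 37 °C. Normalized responses across the concentration series yield fitted curves.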
# SW480 rerep – DNA re-replication induction in SW480 cells. SW480 DNA re-replication, Hoechst DNA content imaging, 48 h. Potency, µM (titrated, usually from 46.1 µM), without a hit: at the top dose re-replication activation, hits mostly activators. actives 1.8% (n = 340,000). AID 624297; also: % of control where 0% means no effect; nearly all actives have a fitted effect of over 55% in size
#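 Compounds, transferred as 23 nL by pin tool, were incubated with cells for 48 hr; DNA content per nucleus was then quantified by Hoechst staining and fluorescence plate imaging.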
# HT1080 IDH1KD tx – HT-1080 IDH1 knockdown cell toxicity (counter line). HT-1080 IDH1 knockdown viability, ATP luminescence, 48 h. Potency, µM (top dose mostly 46.1 µM), inactives show at the highest dose activity, negative = toxicity, hits mostly cytotoxic. actives 2% (n = 360,000);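 also: 0% = DMSO wells and -100% = cell-free medium wells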
#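 IDH1KD HT-1080 cells, 750/well, RPMI + 5% FBS; compound pinned after 2 h settling; 48 h, 37 °C; CellTiter-Glo luminescence; % activity normalised to DMSO and no-cell wells; curves fitted, classed by r2 and efficacy.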
# KB-V1 MDR tox – kills drug-selected multidrug resistant KB-V1 cells. KB-V1 MDR cells viability, CellTiter-Glo, 72 h. Potency, µM (top dose mostly 46.1 µM), most hits filed as cytotoxic. actives 3.4% (n = 400,000); also: % is scaled to controls: 0 for no effect and ±100 for the full control effect; nearly all actives have a fitted effect of over 60% in size
#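 Potencies derive from concentration-effect curves fitted to normalized luminescence (CellTiter-Glo) of KB-V1 cells treated for 72 h at 37 degrees C in phenol-red-free DMEM containing 10% FBS.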
# * marks the source's active call; other numbers are inactive results; i = inactive; ? = inconclusive; / = no result given. Calls follow the shape of the dose curve; as a rule, active = well fitted curve in the direction sought with a large enough effect; inconclusive = small, poorly fitted or top-dose-only effect, or another doubt; inactive = no such curve, though single readings can be large; an effect the other way counts as inactive or inconclusive. Potency is read from the fitted curve at half-maximal effect.
SMILES,HT1080-NT tox,MCF10A rereplic,KB-3-1 tox,SW480 rerep,HT1080 IDH1KD tx,KB-V1 MDR tox
Cc1cc(=O)c2cc(C(=O)Nc3ccc(C)c(C)c3)ccc2[nH]1,/,/,i,/,/,?
COc1ccc(CNn2c(-c3cccs3)nc3ccccc3c2=O)cc1OC,-27%,?,i,?,-28%,23µM*
COc1ccc(-c2nc(NC(=O)c3n[nH]c(=O)c4ccccc34)sc2C)cc1,-3%,?,?,?,-10%,8.2µM*
Cc1nn(Cc2ccc(F)cc2)c(C)c1NC(=O)C1c2ccccc2Oc2ccccc21,-17%,18µM*,i,1%,-12%,i
Cc1cc(C)c2c(CC(=O)N(Cc3ccccc3)C3CCS(=O)(=O)C3)coc2c1 (centres undefined),/,/,i,/,/,?
COc1cc2c(cc1OC)C(COc1ccc(F)cc1)N(C(=O)c1ccc(S(=O)(=O)N3CCCC3)cc1)CC2 (centres undefined),/,/,i,/,/,i
O=C(c1ccccc1)N1CCN(Cc2ccc3c(c2)OCO3)CC1,10%,6%,i,-5%,16%,i
CCC(C)NC(=O)Cn1c(=O)ccc2cc(S(=O)(=O)N3CCCC3)ccc21 (centres undefined),/,/,i,/,/,i
Cc1c(C(=S)Nc2ccccc2)cnn1-c1ccccc1,-2%,-1%,i,-9%,-9%,21µM*
O=C(Nc1ccc2nn(-c3ccc(F)cc3)nc2c1)c1cccc2c(Cl)cccc12,/,/,i,/,/,i
CCOc1ccc(NC(=S)Nc2ccc(C)c([N+](=O)[O-])c2)cc1,?,1%,i,-2%,11%,16µM*
Cc1ccc2oc(C(=O)Nc3c(C(=O)Nc4cccc(Cl)c4)oc4ccccc34)cc(=O)c2c1,/,/,?,/,/,i
Cc1ccc(C(=O)NC(=S)Nc2ccc(NC(=O)c3cccc(Cl)c3)cc2)cc1,?,?,i,/,26µM*,i
Cc1ccc(C(=O)Nc2ccc(N3CCN(S(C)(=O)=O)CC3)cc2)cc1,2%,-2%,i,-9%,14%,i
C/C(=N\NC(=O)c1ccc(CN2CCc3ccccc3C2)cc1)c1ccccc1O,?,23µM*,15µM*,21µM*,21µM*,?
CCOC(=O)c1[nH]c(C)c(CCC(=O)N2CCN(c3cc(Cl)ccc3C)CC2)c1C,/,/,i,/,/,i
N=c1c(C(=O)NCCN2CCOCC2)cc2c(=O)n3ccccc3nc2n1Cc1ccc(F)cc1,1%,1.3µM*,i,2.1µM*,3%,i
Cn1cc(C(=O)NCc2cccs2)c(=O)c2cc(S(=O)(=O)N3CCCC3)ccc21,-8%,-39%,i,-104%,-8%,21µM*
C[C@@H]1COC(=O)[C@H](Cc2ccc(F)cc2)CC/C=C/C[C@@H](CC(=O)N[C@@H](CO)Cc2ccccc2)C(=O)N1,-4%,2%,i,?,-4%,i
CCOC(=O)c1cnc2c(C)cc(Cl)cc2c1NCCCN1CCOCC1,2%,23µM*,i,0%,5%,i
CCN(CC)CCCNC(=O)c1ccc(OCC(=O)Nc2ccccc2C(F)(F)F)c(OC)c1,?,18µM*,?,?,?,i
COc1ccccc1CN(C)C(=O)c1cccc(S(=O)(=O)N2CCc3ccccc3C2)c1,4%,5%,i,13%,3%,i
COCCNC(=S)N1CCN(c2nc(-c3ccccc3)cs2)CC1,?,1%,i,-10%,-6%,i
O=C(CCS(=O)(=O)c1ccccc1)N(CCCN1CCOCC1)c1nc2ccc(F)cc2s1,?,18µM*,?,-14%,?,?
CCOc1ccccc1NC(=O)C(OC(=O)c1ccc(CC)cc1)c1ccccc1 (centres undefined),-11%,7%,?,-5%,-2%,i
SMILES,HT1080-NT tox,MCF10A rereplic,KB-3-1 tox,SW480 rerep,HT1080 IDH1KD tx,KB-V1 MDR tox
CCn1cc(C(c2ccccc2)C(C(C)=O)[N+](=O)[O-])c2ccccc21 (centres undefined),?,?,i,2%,-11%,?
CCCN1C(=O)/C(=C2\SC(N3CCCCC3)=NC2=O)c2ccccc21,-17%,21%,i,2%,-29%,?
Cc1cc(/C=C2/C(=O)N(C)C(=S)N2C)ccc1N1CCCC1,-4%,1%,i,-7%,-7%,?
CC(C)CCC[C@@H](C)[C@H]1CC[C@H]2[C@@H]3CC[C@@H]4C[C@H](O)CC[C@]4(C)[C@H]3CC[C@]12C,/,1%,/,5%,/,/
O=C(NCc1ccc2c(c1)OCO2)C1CCCN(S(=O)(=O)c2cccc3nonc23)C1 (centres undefined),-4%,-4%,i,-4%,-8%,i
CCCCC(O)(CCCC)C(=O)NN(C(=O)OC)c1ccccc1,1%,2%,i,0%,14%,i
COc1ccc(/C=C/c2ccc3cccc(O)c3n2)c(OC)c1OC,?,1.6µM*,i,?,?,i
O=c1cc(NCCc2ccccc2)c2ccccc2o1,-23%,-1%,?,2%,-19%,13µM*
COc1ccccc1NC(=S)N1CCC(c2nc3cc(C)c(C)cc3[nH]2)CC1,4%,-4%,i,-4%,-7%,i
COCCn1c(=N)c(C(=O)NCC2CCCO2)cc2c(=O)n3ccccc3nc21 (centres undefined),/,/,i,/,/,?
Clc1cccc(CSc2nnc(-c3ccccn3)n2Cc2ccco2)c1,-19%,?,?,-6%,-19%,10µM*
CCCCc1c(-c2cccc(Cl)c2)ncn1CCc1ccccc1OC,?,/,?,/,?,10µM*
Cc1nn(Cc2c(F)cccc2Cl)c(C)c1NC(=O)C1CC1,11%,1%,i,0.52µM*,22%,i
COc1ccc(/C=C2/N=C(SCC(=O)Nc3cc(C)on3)N(c3ccccc3)C2=O)cc1,2%,21µM*,i,2%,-8%,i
Cc1ccc(C(C(=O)NC2CCCCC2)N(C(=O)Cc2c[nH]c3ccccc23)c2ccccc2C)o1 (centres undefined),15µM*,?,?,?,23µM*,?
CC1(C)OB(c2cnc(C#N)nc2)OC1(C)C,0%,/,/,/,-1%,/
CCc1c(-c2cccc(Cl)c2)ncn1Cc1cccc(-c2ccccc2)c1,?,/,?,/,?,16µM*
Cc1ccc(C)c(N(CC(=O)Nc2ccc(-c3nc4ccc(C)cc4s3)cc2)S(C)(=O)=O)c1,-11%,?,i,?,-25%,?
O=C1C(Cl)=C(N2CCCCCC2)C(=O)N1c1ccc(Cl)cc1,2%,-4%,i,-7%,-3%,i
COc1ccccc1N1CCN(c2nc3ccccc3n3cnnc23)CC1,/,/,i,/,/,?
